Counter-ions that a name gives are not always drawn. ± gives the standard deviation of the averaged measurements.
Tests used:
Assay in all cases: growth (OD600 after 10 h); higher = more growth (less inhibition)
[1] = tested on: E. coli TESEC Alr+ wild-type control; conditions: compound 0.1 mM; raw OD600 reference: median of DMSO wells 0.241, cell-free background 0.041
Description: (§1)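 TESEC Mtb Alr E. coli, or the Alr+ wild-type control, in 384-well plates with Prestwick library compounds at 0.1 mM and 1% DMSO, across arabinose induction levels of 1E3 to 1E7 nM. Growth is read as OD600 after 10 h at 37 °C in triplicate biological replicates.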

[2] = tested on: E. coli TESEC Mtb Alr; conditions: compound 0.1 mM
Description: as §1

[3] = tested on: E. coli TESEC Mtb Asd; conditions: compound 0.1 mM
Description: (§2)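 TESEC E. coli strains in which the native enzyme is deleted and replaced by arabinose-inducible Mtb Asd, DapB, CysH or TrpD, each grown in its selective medium. Strains were screened against the Prestwick library at 0.1 mM and 1% DMSO in 384-well format at low and high arabinose induction. Growth is read as OD600 after 10 h in triplicate.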

[4] = tested on: E. coli TESEC Alr+ wild-type control; conditions: compound 0.1 mM; raw OD600 reference: median of DMSO wells 0.49, cell-free background 0.052
Description: (§3)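 TESEC Mtb Alr E. coli (ΔaraC ΔtolC ΔentC Δalr ΔdadX, arabinose-inducible Mtb Alr) or the Alr+ wild-type control strain, grown in defined M9-fructose medium without D-alanine in 96-well plates with Prestwick library compounds at 0.1 mM and 1% DMSO. Low Alr induction is 0.1 µM arabinose and high induction is 10 mM arabinose.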

[5] = tested on: E. coli TESEC Mtb Alr; conditions: compound 0.1 mM; remark: listed apart in the source
Description: as §3

[6] = tested on: E. coli TESEC Mtb DapB; conditions: compound 0.1 mM
Description: as §2

[7] = arabinose 1000 nM, raw OD600 reference: median of DMSO wells 0.294, cell-free background 0.041
[8] = arabinose 10000 nM, raw OD600 reference: median of DMSO wells 0.264, cell-free background 0.041
[9] = arabinose 100000 nM, raw OD600 reference: median of DMSO wells 0.201, cell-free background 0.041
[10] = arabinose 1000000 nM, raw OD600 reference: median of DMSO wells 0.193, cell-free background 0.041
[11] = arabinose 10000000 nM, raw OD600 reference: median of DMSO wells 0.146, cell-free background 0.041
[12] = arabinose induction (level): High, raw OD600 reference: median of DMSO wells 0.331, cell-free background 0.041
[13] = arabinose induction (level): Low, raw OD600 reference: median of DMSO wells 0.417, cell-free background 0.041
[14] = arabinose 100 nM, raw OD600 reference: median of DMSO wells 0.413, cell-free background 0.052
[15] = arabinose 10000000 nM, raw OD600 reference: median of DMSO wells […], cell-free background 0.052
[16] = arabinose induction (level): High, raw OD600 reference: median of DMSO wells […], cell-free background 0.041
[17] = arabinose induction (level): Low, raw OD600 reference: median of DMSO wells 0.227, cell-free background 0.041

Structure (SMILES) | growth [1] | growth [2, 7] | growth [2, 8] | growth [2, 9] | growth [2, 10] | growth [2, 11] | growth [3, 12] | growth [3, 13] | growth [4] | growth [5, 14] | growth [5, 15] | growth [6, 16] | growth [6, 17]
C[C@]1(Cn2ccnn2)[C@H](C(=O)O)N2C(=O)C[C@H]2S1(=O)=O [Tazobactam] | 0.249 ± 0.011 | 0.0404 ± 0.0022 | 0.0384 ± 0.0001 | 0.045 ± 0.0019 | 0.18 ± 0.015 | 0.074 ± 0.0014 | 0.405 ± 0.031 | 0.424 ± 0.022 | 0.0454 ± 0.00051 | 0.245 ± 0.17 | 0.0826 ± 0.0045 |  | 
O=C(O)CCc1nc(-c2ccccc2)c(-c2ccccc2)o1 [Oxaprozin] | 0.143 ± 0.0053 | 0.169 ± 0.0038 | 0.206 ± 0.0029 | 0.102 ± 0.0063 | 0.0905 ± 0.0025 | 0.0775 ± 0.0013 | 0.223 ± 0.022 | 0.165 ± 0.0041 | 0.381 ± 0.039 | 0.3746 ± 0.0018 | 0.128 ± 0.0076 |  | 
Cc1cc(NC(=O)C2=C(O)c3ccccc3S(=O)(=O)N2C)no1 [Isoxicam] | 0.25 ± 0.0032 | 0.255 ± 0.038 | 0.26 ± 0.0052 | 0.184 ± 0.033 | 0.184 ± 0.0038 | 0.135 ± 0.0033 | 0.252 ± 0.022 | 0.395 ± 0.081 |  | 0.412 ± 0.015 | 0.299 ± 0.037 | 0.199 ± 0.0028 | 0.216 ± 0.034
O=C(NC(Cc1cc(=O)[nH]c2ccccc12)C(=O)O)c1ccc(Cl)cc1 (stereo unspecified) [Rebamipide] | 0.26 ± 0.0077 | 0.314 ± 0.015 | 0.259 ± 0.0053 | 0.211 ± 0.01 | 0.196 ± 0.0026 | 0.146 ± 0.0044 | 0.312 ± 0.035 | 0.435 ± 0.058 | 0.484 ± 0.068 | 0.409 ± 0.012 | 0.368 ± 0.014 |  | 
CC(COc1ccccc1)NC(C)C(O)c1ccc(O)cc1 (stereo unspecified) [Isoxsuprine hydrochloride] | 0.224 ± 0.0098 | 0.29 ± 0.014 | 0.256 ± 0.003 | 0.183 ± 0.011 | 0.156 ± 0.0029 | 0.157 ± 0.0078 | 0.25 ± 0.081 | 0.402 ± 0.079 | 0.5 ± 0.066 | 0.413 ± 0.0062 | 0.34 ± 0.02 |  | 
c1ccc(-c2ccc(C(c3ccccc3)n3ccnc3)cc2)cc1 (stereo unspecified) [Bifonazole] | 0.048 ± 0.0064 | 0.0456 ± 0.0051 | 0.0548 ± 0.0019 | 0.0516 ± 0.0035 | 0.0499 ± 0.0019 | 0.0504 ± 0.0085 | 0.048 ± 0.00098 | 0.0481 ± 0.0011 | 0.0548 ± 0.0039 | 0.0739 ± 0.015 | 0.0689 ± 0.0074 |  | 
CN(C)CCOC(=O)COc1ccc(Cl)cc1 [Meclofenoxate hydrochloride] | 0.235 ± 0.0029 | 0.3 ± 0.018 | 0.267 ± 0.0092 | 0.199 ± 0.013 | 0.184 ± 0.0027 | 0.138 ± 0.0014 | 0.355 ± 0.032 | 0.426 ± 0.029 |  | 0.4 ± 0.013 | 0.313 ± 0.014 | 0.199 ± 0.014 | 0.204 ± 0.019
CCN(CC)C(C)CN1c2ccccc2Sc2ccccc21 (stereo unspecified) [Ethopropazine hydrochloride] | 0.17 ± 0.0058 | 0.214 ± 0.0057 | 0.271 ± 0.016 | 0.172 ± 0.003 | 0.135 ± 0.0087 | 0.174 ± 0.0019 | 0.156 ± 0.031 | 0.289 ± 0.03 | 0.469 ± 0.026 | 0.413 ± 0.0094 | 0.333 ± 0.014 |  | 
COC(=O)C1=C(C)NC(C)=C(C(=O)OC(C)C)C1c1cccc2nonc12 (stereo unspecified) [Isradipine] | 0.149 ± 0.0056 | 0.206 ± 0.0037 | 0.254 ± 0.015 | 0.164 ± 0.0057 | 0.0817 ± 0.0022 | 0.154 ± 0.0037 | 0.166 ± 0.018 | 0.259 ± 0.041 | 0.379 ± 0.0051 | 0.394 ± 0.01 | 0.167 ± 0.038 |  | 
CCCNC(C)(C)COC(=O)c1ccccc1 [Meprylcaine hydrochloride] | 0.234 ± 0.0059 | 0.298 ± 0.0024 | 0.2777 ± 0.0023 | 0.211 ± 0.0098 | 0.215 ± 0.025 | 0.133 ± 0.0041 | 0.281 ± 0.061 | 0.338 ± 0.025 | 0.6187 ± 0.0042 | 0.419 ± 0.0049 | 0.339 ± 0.0092 |  | 
COc1ccc(CCN(C)CCCC(C#N)(c2ccc(OC)c(OC)c2)C(C)C)cc1OC (stereo unspecified) [Verapamil hydrochloride] | 0.185 ± 0.0071 | 0.25 ± 0.0055 | 0.27 ± 0.0044 | 0.195 ± 0.0032 | 0.116 ± 0.0045 | 0.149 ± 0.0027 | 0.243 ± 0.048 | 0.346 ± 0.095 | 0.461 ± 0.022 | 0.409 ± 0.005 | 0.258 ± 0.014 |  | 
CC[C@H](C)[C@H]1O[C@]2(CC[C@@H]1C)C[C@@H]1C[C@@H](CC=C(C)C(O[C@H]3C[C@H](OC)[C@@H](O[C@H]4C[C@H](OC)[C@@H](O)[C@H](C)O4)[C@H](C)O3)[C@@H](C)C=CC=C3CO[C@@H]4[C@H](O)C(C)=C[C@@H](C(=O)O1)[C@]34O)O2 (stereo partly specified) [Ivermectin] | 0.315 ± 0.013 | 0.361 ± 0.0096 | 0.291 ± 0.0046 | 0.393 ± 0.048 | 0.209 ± 0.0085 | 0.222 ± 0.0088 | 0.343 ± 0.072 | 0.318 ± 0.13 | 0.525 ± 0.066 | 0.473 ± 0.046 | 0.409 ± 0.038 |  | 
COc1cnc(NS(=O)(=O)c2ccc(N)cc2)nc1 [Sulfameter] | 0.242 ± 0.0095 | 0.283 ± 0.0042 | 0.239 ± 0.011 | 0.218 ± 0.029 | 0.158 ± 0.0061 | 0.143 ± 0.0066 | 0.442 ± 0.039 | 0.399 ± 0.024 |  | 0.407 ± 0.021 | 0.336 ± 0.0042 | 0.207 ± 0.027 | 0.243 ± 0.0072

Source: the supplement of paper PMC9262897, “Low-cost anti-mycobacterial drug discovery using engineered E. coli” (Nature Communications, 2022)
